The list is not random: actives were taken first. Their share in the collection is about 21%.
Cycloheximide cs – affects cycloheximide protein synthesis inhibition readout, counter-screen; cell reporter, cycloheximide protein synthesis inhibition counterscreen; max response, %; 300,000 compounds, 12% hits; AID 2314; in the data active = max response mostly above about 13%, no sharp cut-off; inactive = mostly below about 14%; also: read at 38.3 µM for the half of the compounds with a filed dose
Pf growth 96h – P. falciparum growth inhibition at 96 hour, primary screen for plastid delayed-death inhibitors; AID 504834; P. falciparum luciferase reporter growth, 96 h; 320,000 compounds, 6.9% hits; Potency, µM (titrated, usually from 28.7 µM), usual class: inhibitors
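Cell-based qHTS: luciferase-tagged P. falciparum in erythrocytes (2% hematocrit, 0.05% parasitemia final) incubated with compounds for 96 hours, 37 C, 5% CO2; luciferase detection reagent then added and luminescence measured.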
HCV inh – inhibitors of hepatitis C virus infection; AID 651820; 340,000 compounds, 3.4% hits; Potency, µM (highest dose often 41.8 µM), actives largely listed as inhibitors; Huh7.5.1 HCVcc-Cre infection, luciferase reporter, 44 h
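Whole-lifecycle infectious HCVcc-Cre system; cells 1,000/well, compound then virus (~0.5 moi) added 4 h after plating, 44 h culture. Luciferase read 15 sec following 15 min substrate incubation, room temp.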
AMA1 RON2 block – disrupts binding of P. falciparum AMA1 to RON2; AlphaScreen AMA1-biotinylated RON2 peptide binding; Potency, µM (highest dose often 58.2 µM), actives largely listed as inhibitors; 360,000 compounds, 0.2% hits; also: nearly all actives have a fitted effect of over 45% in size
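AMA1 (3D7) with his tag at 25 nM final met compounds first, then biotinylated RON2 peptide at 25 nM; detection used donor plus acceptor beads, 10 µg/mL apiece, read by AlphaScreen after 30 min at room temperature.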
Shiga inhibitor – inhibitors of Shiga toxin in Vero cells; Vero cells, Shiga toxin protein synthesis inhibition reporter; inhibition, % at 38.7 µM; 290,000 compounds, 9.2% hits; AID 2315; in the data active = inhibition mostly above about 28%, no sharp cut-off; inactive = mostly below about 43%
Pf growth 48h – inhibits P. falciparum growth in the first generation, 48 h; Potency, µM (top dose mostly 28.7 µM), usual class: inhibitors; P. falciparum luciferase growth in erythrocytes, 48 h; AID 504832; 310,000 compounds, 5.9% hits
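Erythrocytes infected with P. falciparum carrying an integrated firefly luciferase reporter (2% hematocrit, 0.1% parasitemia final) were exposed to compounds in RPMI 1640 with 0.5% Albumax at 37 C, 5% CO2. Growth inhibition was scored as reduced luminescence.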
Large screens that a line does not name were inactive. Unless noted, calls follow the shape of the dose curve; as a rule, active = well fitted curve in the direction sought with a large enough effect; inconclusive = small, poorly fitted or top-dose-only effect, or another doubt; inactive = no such curve, though single readings can be large; an effect the other way counts as inactive or inconclusive.

O=C(COC(=O)c1nc(Cl)ccc1Cl)NNC(=O)c1cccs1	none (no result: Cycloheximide cs, Shiga inhibitor)
N#CC(=Cc1ccnc2ccccc12)c1ccccc1	none (no result: Cycloheximide cs, Pf growth 96h, HCV inh, Shiga inhibitor, Pf growth 48h)
C[C@@H]1CN([C@@H](C)CO)C(=O)CCCn2nncc2CO[C@@H]1CN(C)C(=O)Nc1ccnc(N2CCOCC2)c1	none (no result: Cycloheximide cs, Pf growth 96h, HCV inh, Shiga inhibitor, Pf growth 48h)
Cc1cc(C)cc(NC(=O)c2ccc(CNc3c(N4CCCC4)c(=O)c3=O)cc2)c1	Pf growth 96h 0.522µM, Pf growth 48h inconclusive
O=C(O)c1n[nH]c2c1CC(C1CCCCC1)CC2 (stereo not given)	none (no result: Cycloheximide cs, Shiga inhibitor)
Cc1nc2ccc(NS(=O)(=O)c3ccc(F)c(F)c3)cc2s1	none (no result: Cycloheximide cs, Shiga inhibitor)
CCCCCCCSc1nsc(N)n1	Shiga inhibitor 65
CC(=O)Oc1ccccc1/C=C/c1ccc2ccccc2[n+]1C	Cycloheximide cs 42.8, HCV inh inconclusive, Shiga inhibitor 107.4, Pf growth 48h inconclusive
CCOC(=O)C1=C(C)c2ccccc2OC1(C(=O)OCC)C(C)C (stereo not given)	none (no result: Pf growth 96h, Pf growth 48h)
Cc1cc(NC(=O)C(C)SCC(=O)NCc2ccc(F)cc2)no1 (stereo not given)	Pf growth 48h inconclusive (no result: Cycloheximide cs, Shiga inhibitor)
CCCn1c(=S)[nH]c2cc(C(=O)N3CCc4ccccc4C3)ccc2c1=O	none
CCC(C)NC(=S)Nc1ccc2nc(N3CCN(CC)CC3)cc(C)c2c1 (stereo not given)	Pf growth 96h inconclusive, HCV inh inconclusive
COCCCN1C(=O)C(CC(=O)NCCN2CCOCC2)CC(C(=O)N(C)C)=C1C (stereo not given)	none (no result: Cycloheximide cs, Pf growth 96h, HCV inh, Shiga inhibitor, Pf growth 48h)
CC(C)CCOc1ccc(C(=O)O)cc1	none (no result: Pf growth 96h)
CN(Cc1ccccc1)N=Nc1ccccc1	none (no result: Cycloheximide cs, Pf growth 96h, HCV inh, Shiga inhibitor, Pf growth 48h)
O=S(=O)(NCCc1ccc(Cl)cc1)c1cccc2cccnc12	Pf growth 96h 9.3µM
Cc1cc(C(=O)CN2C(=O)NC3(CCCCC3)C2=O)c(C)n1C	Cycloheximide cs 38, Shiga inhibitor 45
Cc1ccc(C(=O)/C=C/c2ccc3c(c2)OCO3)o1	Cycloheximide cs 49, Shiga inhibitor 52
O=C(O)c1ccc(N/N=C/c2ccc(-c3ccccc3)cc2)cc1	Cycloheximide cs 26.5, HCV inh inconclusive, AMA1 RON2 block inconclusive
Cc1nc(/C=C/c2ccccc2)[nH]c(=O)c1-c1ccccc1	Cycloheximide cs 33, Shiga inhibitor 94
CCc1ccc(-c2cc(C)no2)cc1S(=O)(=O)N1CCC(C)CC1	Pf growth 96h inconclusive
CCOC(=O)c1cc(C#N)c(Nc2ccc(C)cc2)nc1C(F)(F)F	none
COc1ccc(C2=NOC(C(=O)Nc3cccc(O)c3)C2)cc1 (stereo not given)	Pf growth 96h 5.2µM
O=C(CSc1nc2ccccc2s1)N/N=C/c1ccc(C(=O)O)cc1	none
COc1ccc(C2c3c(-c4ccccc4O)n[nH]c3C(=O)N2Cc2ccco2)cc1 (stereo not given)	Pf growth 96h 9.28µM, Pf growth 48h inconclusive
COc1cccc(-c2cc3nc4c(c(N5CCC6(CC5)OCCO6)n3n2)CCC4)c1	Pf growth 96h inconclusive, HCV inh 16µM, Pf growth 48h inconclusive
O=C(CSc1nnc(Cc2cc(=O)[nH]c(=O)[nH]2)n1-c1ccc(F)cc1)N1CCCCC1	Pf growth 96h 7.38µM (no result: Pf growth 48h)
S=c1[nH]nc(SCc2ccccc2)c2[nH]cnc12	none (no result: Cycloheximide cs, Pf growth 96h, Shiga inhibitor, Pf growth 48h)
COc1ccc(C(=O)N2CCCC(N3CCN(c4ccccc4F)CC3)C2)c(OC)n1 (stereo not given)	Pf growth 96h 13µM, HCV inh inconclusive
O=C(c1ccc2c(c1)N(Cc1ccccc1)CCS2)N1CCCCC1	Pf growth 96h 0.74µM, HCV inh inconclusive, AMA1 RON2 block inconclusive, Pf growth 48h inconclusive
O=C(CN1CCCCCC1)Nc1nc2ccccc2s1	none (no result: Cycloheximide cs, Pf growth 96h, Shiga inhibitor, Pf growth 48h)
CCN1CCN(c2cc(C)c3cc(NC(=S)N(CC)CC)ccc3n2)CC1	HCV inh inconclusive, Pf growth 48h 13µM
O=C(C1CCN(S(=O)(=O)N2CCOCC2)CC1)N1CCN(c2ccccc2F)CC1	none
Nc1ccc(C(=O)C(=O)c2ccccc2)cc1	none (no result: Cycloheximide cs, Pf growth 96h, Shiga inhibitor, Pf growth 48h)
COC(=O)c1ccc(C(=O)O)nc1	Pf growth 96h inconclusive
COCCCNC(=O)CN1C(=O)CSc2ncccc21	Pf growth 96h 2.6µM
Cc1cccc(NC(=S)N=Nc2c(O)n(CN3CCOCC3)c3ccccc23)c1C	Pf growth 48h 4.7µM
Cc1cc(OCC(=O)NCCCN2CCCC2=O)c2c(C)c(C)c(=O)oc2c1	none
Cc1ccccc1OCC(=O)N/N=C/c1ccc([N+](=O)[O-])o1	Pf growth 96h 2.1µM, HCV inh inconclusive, Pf growth 48h 5.2µM
O=C(CN(Cc1ccco1)C(=O)Cn1nnc(-c2ccc(F)cc2)n1)NC1CCCC1	none (no result: Pf growth 96h)
Cc1ccc(C)c(NC(=O)COC(=O)c2ccc3c(c2)OCO3)c1	none
C/C(=N\Nc1ccc(S(=O)(=O)N2CCCCC2)cn1)c1cccc(Br)c1	Pf growth 96h inconclusive, HCV inh inconclusive, Pf growth 48h 10µM (no result: Cycloheximide cs, Shiga inhibitor)
C/C(Cc1ccccc1)=N\NC(=O)c1ccccn1	Cycloheximide cs 53.4, Shiga inhibitor 89.0
COC(=O)C[C@@H]1OC[C@H](Cc2ccccc2)N1S(=O)(=O)c1ccc(C)cc1	none (no result: Cycloheximide cs, Pf growth 96h, HCV inh, Shiga inhibitor, Pf growth 48h)
O=C(Cc1cccs1)Nc1nnc(-c2ccccc2)s1	none
CC(=O)Nc1ccc(NC(=O)c2cccc(-c3cc4ccccc4oc3=O)c2)cc1	Cycloheximide cs 31, HCV inh inconclusive
C=CCNC(=O)NC(=O)CN1C(=O)NC(c2ccccc2)(c2ccccc2)C1=O	none
[O-][n+]1c(/C=C/c2ccccc2)ccc2ccccc21	Cycloheximide cs 28.7, Pf growth 96h 6.57µM, HCV inh 10µM, Shiga inhibitor 30.9
O=C(CSc1nnnn1-c1ccccc1)c1ccc(O)cc1O	Cycloheximide cs 14
CC1=C(C(=O)Nc2ccccc2)C(c2ccc(Cl)cc2)n2c(s/c(=C/c3cccc(OCC(=O)O)c3)c2=O)=N1 (stereo not given)	Pf growth 48h 1.7µM
O=C(CCl)NC(Cc1ccccc1)c1ccccc1 (stereo not given)	Pf growth 96h 10µM, Pf growth 48h inconclusive
COc1ccc(Oc2coc3cc(OC(=O)/C=C/c4ccccc4)ccc3c2=O)cc1	none
CC(C)C(=O)NNC(=O)CN1CCN(c2nc(-c3ccccc3)cs2)CC1	none
Cc1cccc2sc(NC(=O)Cn3c(C)csc3=O)nc12	none (no result: Cycloheximide cs, Shiga inhibitor)
CCCn1c(SCC(=O)Nc2ccc3c(c2)OCO3)nc2c1c(=O)n(C)c(=O)n2C	Pf growth 96h 10.4µM, HCV inh inconclusive
COc1ccc(Cc2nnc3n2N=C(c2cc4ccccc4o2)CS3)cc1OC	none (no result: Cycloheximide cs, Pf growth 96h, Shiga inhibitor, Pf growth 48h)
Cc1cccc2sc(N(CCCN(C)C)C(=O)c3nc4ccccc4s3)nc12	none

Compound activity as filed in PubChem.
